Pf growth 96h = P. falciparum growth inhibition at 96 hours; P. falciparum luciferase reporter growth, 96 h; Potency, µM (top dose mostly 28.7 µM), without a hit: at the highest dose activity change, negative = inhibition, hits mostly inhibitors; 320,000 tested, 6.9% active; further: potency means the concentration at half of the fitted maximal effect
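Cell-based qHTS: luciferase-tagged P. falciparum in erythrocytes (2% hematocrit, 0.05% parasitemia final) incubated with compounds for 96 hours, 37 C, 5% CO2; luciferase detection reagent then added and luminescence measured.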
Sm TGR block = S. mansoni TGR enzyme inhibition | Q962Y6 | purified TGR, DTNB reduction, TNB absorbance 405 nm | Potency, µM (top dose mostly 114 µM), inactives show at the highest dose activity change, negative = inhibition, hits mostly inhibitors | 360,000 tested, 3% active; further: potency means the concentration at half of the fitted maximal effect; nearly all actives have a fitted effect of over 60% in size
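TGR 20 nM + NADPH 100 uM (dispensed conc.), cpd preinc 15 min RT; start with NADPH (500 uM addition) then DTNB (15 mM addition). Kinetic TNB absorbance, 405 nm filter. Four-parameter Hill fit across titration.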
Pf growth 48h = inhibits P. falciparum growth in the first generation, 48 h | P. falciparum luciferase growth in erythrocytes, 48 h | 310,000 tested, 5.9% active | Potency, µM (doses to about 28.7 µM), without a hit: at the top dose activity change, negative = inhibition, most hits filed as inhibitors; further: potency means the concentration at half of the fitted maximal effect
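In quantitative HTS format, infected erythrocytes bearing luciferase-reporter parasites were treated for a single generation at 37 C. Luminescence after adding detection reagent served as the growth measure.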
Giardia FBPA inh = Giardia lamblia aldolase inhibition | A8B2U2 | 290,000 tested, 0.71% active | Potency, µM (series often up to 59.6 µM), for inactives: at the top dose activity, negative = inhibition, hits mostly inhibitors | purified Giardia FBPA; further: potency means the concentration at half of the fitted maximal effect; nearly all actives have a fitted effect of over 55% in size
Target sequence (A8B2U2 whole entry, looked up): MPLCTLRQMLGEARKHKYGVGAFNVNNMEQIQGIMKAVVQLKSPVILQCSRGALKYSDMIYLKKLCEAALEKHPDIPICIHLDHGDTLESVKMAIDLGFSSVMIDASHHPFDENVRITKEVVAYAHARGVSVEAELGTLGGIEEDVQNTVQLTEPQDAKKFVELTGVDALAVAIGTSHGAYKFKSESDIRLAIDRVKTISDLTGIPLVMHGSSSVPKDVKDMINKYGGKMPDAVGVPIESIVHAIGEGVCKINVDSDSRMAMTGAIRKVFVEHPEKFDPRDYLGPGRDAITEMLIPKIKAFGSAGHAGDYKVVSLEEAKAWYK
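40 nM FBPA preincubated 10 min at RT with compound (up to 57.5 uM final), then substrate plus GAPDH/TPI/NAD/arsenate coupling and diaphorase/resazurin added. Fluorescence read after 20 min at RT, 525/598 nm.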
HCMV antiviral = human cytomegalovirus inhibition. HFF cells, HCMV-luciferase reporter, 72 h; hits give low values. activity change, negative = inhibition, % at 57.5 µM. 410,000 tested, 4.5% active; in the data active means activity change below about -60%; inconclusive means no clear call, values can overlap the other calls; inactive means above about -39%
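Screen run at 2 compound doses on HFFs infected with reporter HCMV, MOI 1 PFU/cell. Luciferase activity from cell lysates at 72 h post infection gave inhibition relative to buffer-only and Salinomycin wells.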
* hit, by the source's call; i = inactive; ? = inconclusive; . = not tested or not shown; ! = not confirmed by another sample; [ ] = remark or other dose. Most compounds without a hit are left out; they make up all but 14% or so of the library. Unless noted, the call rests on the fitted dose curve; in most records, active means well fitted curve in the direction sought with a large enough effect; inconclusive means small, poorly fitted or top-dose-only effect, or another doubt; inactive means no such curve, though single readings can be large; an effect the other way counts as inactive or inconclusive. On the % scale 0 is the no-effect control and ±100 the full control effect.

SMILES | Pf growth 96h | Sm TGR block | Pf growth 48h | Giardia FBPA inh | HCMV antiviral
N#Cc1ccc(CN2CC3(CCN(C(=O)c4cccc(F)c4)CC3)C2)cc1 | . | . | . | -2% | .
COc1ccc(CNC(=O)c2ccccc2NC(=O)C2=C(C)OCCS2)cc1 | . | . | . | . | -20
O=C(Nc1cc2c(cc1C(=O)c1ccccc1Cl)OCCO2)c1ccccc1 | . | -5% | . | . | ?
Fc1ccc(CSc2nnc(-c3ccccn3)o2)cc1 | 40% | 1% | 86% | -18% | 14
COc1ccc(CCNC(=O)c2noc(C)c2[N+](=O)[O-])cc1OC | 46% | 35µM* | -4%[0.00184 µM] | 5% | -38
COc1ccc(NC(=S)N2CCN(S(=O)(=O)c3ccccc3)CC2)cc1 | 10µM* | 0% | 9% | . | 4
COc1cccc(CN2CCN(Cc3ccc4c(NC(C)=O)cccc4n3)CC2CCO)c1 (centres undefined) | -18% | 20µM* | -15% | -21% | 20
CCC(=O)Nc1cc(C(=O)NCC2CCCN2CC)c(OC)cc1N(C)C (centres undefined) | ? | 12% | 9% | -5% | 48
O=C(Cc1ccc(Cl)cc1)Nc1ccc(N2CCN(C(=O)c3ccco3)CC2)c(Cl)c1 | -10% | 0% | 12µM* | 5% | -12
Cc1ccc(S(=O)(=O)c2cc3cc(Br)ccc3oc2=O)cc1 | 1.7µM* | -9% | 35% | 3% | -40
CC1Cc2cc(/C(O)=C3/C(=O)C(=O)N(CCCn4ccnc4)C3c3ccncc3)ccc2O1 (centres undefined) | 31% | 0% | 7% | -9% | 14
CC(C)CCN1CCN(Cc2ccoc2)CC1CCO (centres undefined) | 27% | -24% | 1% | -5% | 0
CCCN(C(=O)c1sc2nc3n(c(=O)c2c1C)CCCC3)c1ccccc1C | . | -15% | . | . | -102*
O=[N+]([O-])c1ccc2c(c1)C(=Nc1ccccc1)c1ccccc1-2 | . | . | . | . | -92*
[O-][n+]1onc2c1CCc1c-2nn(-c2ccccc2Cl)[n+]1[O-] | ? | -2% | ? | -13% | -100*
O=C(COc1ccc(Cl)cc1Br)NC(=O)NCc1ccccc1 | ? | -6% | 27% | 2% | 25
Cc1cc(=O)n(C)c(=O)n1CCCCCCOc1cccc([N+](=O)[O-])c1 | 4.1µM* | 5% | -6% | -2% | -26
Cc1nc2ccc([N+](=O)[O-])cc2c(=O)n1Cc1ccc(Br)cc1 | 3.3µM* | -4% | 4% | 9% | 86
CC(C)(C)c1ccccc1OCCCCCNCCO | -29% | -7% | 4.1µM* | -29% | -33
Cc1ccnc(NC(=O)CCc2c[nH]c3ccccc23)c1 | 86% | 79% | 100% | . | 30
CC(=O)c1ccc2c(c1)C1C=CCC1C(c1ccncc1)N2 (centres undefined) | 132% | ? | -9% | ? | 14
CN(C)c1ccc(C(=C2C=CC(=[N+](C)C)C=C2)c2ccc(N(C)C)cc2)cc1 | 0.19µM* | . | 0.3µM* | 16µM* | .
CCOC(=O)c1cc(-c2ccccc2)n(CCC(=O)N2CCN(c3ccccn3)CC2)c1C | 13µM* | -3% | ? | 1% | -14
CNC(C)C#Cc1c(-c2cc(OC)c(OC)c(OC)c2)noc1C (centres undefined) | 15µM* | ? | ? | -10% | 101
CSc1cccc(NC(=S)N(CCCN2CCCC2)Cc2cccn2Cc2ccc(Cl)cc2)c1 | -18% | 4% | ? | 5% | ?
SMILES | Pf growth 96h | Sm TGR block | Pf growth 48h | Giardia FBPA inh | HCMV antiviral
O=S(=O)(c1ccc(Br)cc1)c1nc(-c2ccco2)oc1NCC1CCCO1 (centres undefined) | 44% | 20µM* | -2% | -6% | 5
CCOc1c(/C=C(\C#N)C(N)=O)c2ccccc2n1CC | 13µM* | -30% | 4% | 1% | -67*
Cc1ccc(NS(=O)(=O)c2ccc(Cl)c(C(=O)Nc3cccc(C(=O)O)c3)c2)cc1 | ? | -5% | -6% | 1% | 21
CCOC(=O)c1sc(N2C(=O)C(O)=C(C(=O)c3ccc(C)o3)C2c2cccc([N+](=O)[O-])c2)nc1C (centres undefined) | 15µM* | ? | 31% | -13% | -23
Cc1cc2oc(C(=O)Nc3nonc3C)c(C)c2cc1Cl | 8.3µM* | 3% | 75% | . | 69
Cc1ccc(Cn2c(=N)c(C#N)cc3c(=O)n4cccc(C)c4nc32)cc1 | 15µM* | 9%[57.1 µM] | 10% | 3% | .
O=c1c2ccccc2nc2n1CCN2Cc1ccc(Cl)cc1 | 2.3µM* | -3% | 2.1µM* | -3% | -88*
Cc1ccc(NC2CCCN(C(=O)CCc3ccncc3)C2)cc1C (centres undefined) | -13% | -28% | -7% | . | .
CCCn1c(-c2ccc(F)cc2)nc2c(NCCCCN3CCCC3)nc(C)nc21 | . | . | . | -9% | .
COCCCN(C(=O)CCOc1ccc(C(C)(C)C)cc1)c1c(N)n(Cc2ccccc2)c(=O)[nH]c1=O | ? | 2% | 13µM* | . | .
CCOC(=O)N1CCN(c2ncc3c(n2)CC(c2ccc(OC)c(OC)c2)CC3=O)CC1 (centres undefined) | . | 4.5µM* | . | . | -9
CN(C)c1cc[n+](CC(=O)Nc2ccc(Cl)cc2)cc1 | ? | 7% | 0.083µM* | -16% | -89*
COc1ccc(S(=O)(=O)N2Cc3ccccc3CC2C(=O)Nc2cc(Cl)ccc2Cl)cc1 (centres undefined) | . | 0% | . | . | 5
NC(=O)C[n+]1cccc2ccccc21 | 62% | -8% | 1% | 8% | 30
COC(=O)c1cc(C(=O)OC)cc(-n2c(C)cc(C=O)c2C)c1 | 0% | -4% | -16% | 2% | -12
CCCCCCCCCCCCCCCC(=O)OC[C@@H](COP(=O)([O-])OCC[N+](C)(C)C)OC(=O)CCCCCCCCCCCCCCC | . | . | . | 5% | .
Cc1cccc(N(Cc2cc3ccc(C)cc3[nH]c2=O)S(=O)(=O)c2ccccc2)c1 | ? | -1% | ? | -10% | ?
COc1ccc(CC(=O)Nc2ccc3nc(Nc4cccc(Cl)c4)cc(C)c3c2)cc1OC | . | -4% | . | . | -69*
O=C(CNc1ccc(F)cc1)N/N=C/c1c(O)ccc2ccccc12 | 23% | ? | . | 12% | -97*
CN=c1scc(-c2ccc([N+](=O)[O-])cc2)n1/N=C/c1ccco1 | i | 0% | 338% | 3% | -87*
O=c1[nH]n(Cc2ccccc2)c2ccccc12 | ? | 5% | 3% | -4% | 9
Cc1ccccc1CN1C[C@@H]2C[C@@H](c3cn[nH]c3-c3ccc(F)cc3)N3CCC[C@@]23C1=O | 5% | -5%[57.1 µM] | ? | 2% | -71*
COc1cc(-c2nnc(SCC(=O)c3cc(C)n(CC4CCCO4)c3C)o2)cc(OC)c1OC (centres undefined) | -19%[5.75 µM] | -22% | 8.3µM* | -15% | 22

Source: PubChem BioAssay (National Center for Advancing Translational Sciences (NCATS))
